# Experimental data published in PubChem BioAssay AID2642 (Johns Hopkins Ion Channel Center, 2010).
# Among all 310,000 compounds or so, about 3,900 (1.3%) were called active.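 Rule for the calls: active = compounds whose thallium flux B-score, printed positive for inhibition, exceeds three library SD while starting fluorescence stays within three; inactive = the rest.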 The entries come from a sample that favours actives as a whole.
# Molecular target: Potassium voltage-gated channel subfamily KQT member 1 (Homo sapiens) (UniProt P51787)
# Sequence (P51787 whole entry, looked up): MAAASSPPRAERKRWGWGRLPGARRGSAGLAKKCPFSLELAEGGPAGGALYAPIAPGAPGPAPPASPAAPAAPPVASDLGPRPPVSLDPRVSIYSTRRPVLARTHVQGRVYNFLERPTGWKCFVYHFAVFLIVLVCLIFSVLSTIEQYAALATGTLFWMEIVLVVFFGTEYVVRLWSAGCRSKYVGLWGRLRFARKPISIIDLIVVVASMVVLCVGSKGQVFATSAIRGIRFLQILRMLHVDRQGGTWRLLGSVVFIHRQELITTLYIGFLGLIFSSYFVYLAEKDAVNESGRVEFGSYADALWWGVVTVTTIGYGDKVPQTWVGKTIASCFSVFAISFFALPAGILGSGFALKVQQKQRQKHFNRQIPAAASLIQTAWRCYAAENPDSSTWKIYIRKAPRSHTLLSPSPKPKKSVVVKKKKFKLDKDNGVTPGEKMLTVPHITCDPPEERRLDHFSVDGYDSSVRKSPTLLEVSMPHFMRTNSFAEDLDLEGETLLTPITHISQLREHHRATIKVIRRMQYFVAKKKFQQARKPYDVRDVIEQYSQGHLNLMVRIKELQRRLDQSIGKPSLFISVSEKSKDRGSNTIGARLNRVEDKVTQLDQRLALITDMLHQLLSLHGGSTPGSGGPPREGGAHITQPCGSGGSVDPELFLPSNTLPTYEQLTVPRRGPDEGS
# Assay: KCNQ1 potassium current blockers – cell-based, thallium flux, high-throughput, primary screen (AID 2642);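 note: channel opened by potassium depolarization with thallium stimulus after 20 min compound exposure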
# Conditions: CHO-K1 KCNQ1, FluxOR thallium flux fluorescence, at 10 µM; stronger effect = higher value
row,SMILES,B-score
1,Cc1c(OC(C)C(=O)N[C@@H](Cc2ccccc2)C(=O)O)ccc2c3c(c(=O)oc12)CCCC3 (stereo not given in full),inactive
2,FC(F)(F)c1cc(-c2cccs2)nc(NCc2ccco2)n1,inactive
3,COC(=O)c1ccc(NC(=O)c2ccccc2NS(=O)(=O)c2ccccc2)cc1,inactive
4,Cc1cc(Cl)ccc1OCCCC(=O)Nc1cccc(-n2cnnn2)c1,inactive
5,O=C(Nn1c(-c2ccccc2)nc2ccccc2c1=O)c1ccc([N+](=O)[O-])cc1,inactive
6,CCc1cc(C(=O)OC)c(NC(=O)CC2Sc3ccc(C(F)(F)F)cc3NC2=O)s1 (stereo not given),inactive
7,CC(C)(C)n1nnnc1C(c1cccs1)N(Cc1cccnc1)CC1CCCO1 (stereo not given),inactive
8,CCOC(=O)N1CCN(C(=O)c2ccc3c(c2)N(Cc2ccc(C)cc2)CCS3)CC1,inactive
9,O=C(COC(=O)c1cccs1)NCc1cccs1,inactive
10,COc1cc(/C=C(\C#N)c2nc3ccccc3[nH]2)ccc1O,9 (active)
11,O=C(/C=C/c1ccc(F)cc1)Nc1cccc(S(=O)(=O)Nc2cccc(C(F)(F)F)c2)c1,inactive
12,CCOC(=O)COn1c(=O)c(-c2ccc(OCC)cc2)[n+]([O-])c2ccccc21,inactive
13,O=[N+]([O-])c1ccc(O)c(/C=N/Nc2ccccc2[N+](=O)[O-])c1,9 (active)
14,O=C(NCCCN1CCCCC1)C1CC(=O)N(CCc2ccccc2)C1 (stereo not given),inactive
15,CCN1CCN(CCNC(=O)c2ccc(/C=C3/Sc4ccccc4N(Cc4cccc(C)c4)C3=O)cc2)CC1,13 (active)
16,Oc1ccccc1N1CCN(c2ncnc3sc(-c4ccccc4)cc23)CC1,inactive
17,O=C(O)CN1CCN(C(c2ccccc2)c2ccccc2)CC1,inactive
18,Cc1cccc(CNS(=O)(=O)c2ccc(-c3cnc(C4CC4)o3)cc2)c1,inactive
19,CCOc1ccc(OCCSc2nc3ccccc3n2CC(=O)O)cc1,inactive
20,Cc1cc(C)n2nc(C(=O)OC(C)C(=O)c3cc(C)c(C)cc3C)nc2n1 (stereo not given),inactive
21,NS(=O)(=O)c1ccc(CCNC(=S)Nc2ccc(S(N)(=O)=O)cc2)cc1,inactive
22,O=C(Nc1nnc(COc2ccccc2)s1)Nc1ccccc1F,inactive
23,Cc1ccccc1OCC(=O)Nc1ccc2c(c1)ncn2C,inactive
24,O=C(NNC(=O)c1cc(-c2ccccc2Cl)nc2ccccc12)c1csc(N2CCOCC2)n1,inactive
25,CC(=O)C(C)n1cnc2scc(-c3ccc(C)cc3)c2c1=O (stereo not given),inactive
26,CCOCc1nnc(NC(=O)CCC2CCCCC2)s1,inactive
27,N#CC1=C(SCc2ccc(C#N)cc2)N=C(N)C(c2nc(-c3ccccc3)cs2)C12CCCCC2 (stereo not given),6 (active)

row,SMILES,B-score
1,CCOC(=O)c1ccc2c(c1)nc(C)n2CC,inactive
2,CC(C)[C@H](NC(=O)N1CCn2c1nc1ccccc12)C(=O)NCc1ccc2c(c1)OCO2,inactive
3,CC1(C(=O)NCCc2c[nH]c3ccccc23)C=CC2(CCCCC2)N1C(=O)c1ccccc1 (stereo not given),inactive
4,O=C(CSc1ncn[nH]1)N/N=C/c1ccc(F)cc1,inactive
5,Cc1cccc(C(=O)Nc2nnc(S(=O)(=O)N3CCCCCC3)s2)c1,inactive
6,Cc1ccc(C)c(NC(CC(=O)c2ccccc2)C(=O)OCC(=O)c2cccs2)c1 (stereo not given),inactive
7,CCCCSc1[nH]c(=O)c(C(=O)OCC)cc1C#N,inactive
8,CCCCNCc1ccc(SC)cc1,inactive
9,COc1ccc(C(=O)N2CCc3cc(OC)c(OC)cc3C2c2cccc([N+](=O)[O-])c2)cc1 (stereo not given),7 (active)
10,Cc1nc(N2CCC(C)CC2)c2c(C)c(C(=O)Nc3cc(F)ccc3C)sc2n1,inactive
11,CCN(CC)S(=O)(=O)c1ccc(OC(C)C)c(N)c1,inactive
12,CC1CCC2(CC1)NC(=O)N(CC(=O)c1cccn1C)C2=O (stereo not given),7 (active)
13,CCOC(=O)c1c(NC(=O)CCCN2CCOCC2)sc2c1CC(C)(C)OC2,inactive
14,CC[C@@]12C(=O)N(c3ccccc3)C(=O)N1[C@H](c1ccc(Br)cc1)[C@@H]1C(=O)N(C(C)(C)C)C(=O)[C@@H]12,inactive
15,Cc1cc(C)cc(N(CC(=O)N2CC=C(c3ccccc3)CC2)S(=O)(=O)c2c(C)noc2C)c1,6 (active)
16,O=C(NCc1ccccc1Cl)C1CCN(S(=O)(=O)N2CCOCC2)CC1,inactive
17,Cc1nc([N+](=O)[O-])nn1C12CC3CC(CC(Br)(C3)C1)C2,inactive
18,Cc1nnc(SCC(=O)Nc2ncc3c(n2)CC(C)(C)CC3=O)s1,inactive
19,CSc1ccc(S(=O)(=O)N2CCC(C(=O)NCc3ccncc3)CC2)cc1,inactive
20,Cc1ccc(S(=O)(=O)N2CCN(CC(=O)N/N=C/c3ccc(Br)s3)CC2)cc1,inactive
21,CCCCCCCCCCOC(=O)Cn1c(COc2cccc(OC)c2)[n+](C)c2ccccc21,8 (active)
22,Cc1ccc(NC(=O)COc2ccc(-n3ccnc3)cc2)cc1Cl,inactive
23,Cn1c(=O)c2c(nc(N3CCOCC3)n2CCNC2=NCCC2)n(C)c1=O,inactive
24,CC(/C=C/c1ccco1)=N/NC(=O)C1COc2ccccc2O1 (stereo not given),inactive
25,COc1ccc(-c2cc(C(F)(F)F)nc(NCc3cccnc3)n2)cc1,inactive
26,CN1CCN(CCCNC(=O)c2ccc(/C=C3\Oc4ccccc4N(Cc4ccc(Cl)cc4)C3=O)cc2)CC1,inactive
27,CC(C)OCCCNC(=O)c1cc(Sc2ccc(F)cc2)nc2ccccc12,inactive

row,SMILES,B-score
1,COc1ccc(NC(=O)c2cnc(NS(=O)(=O)c3ccccc3)nc2)cc1,inactive
2,COc1ccc(C(CNC(=O)c2cccc(NS(=O)(=O)c3ccc(C)c(F)c3)c2)N2CCCC2)cc1 (stereo not given),8 (active)
3,O=[N+]([O-])/C(N=Nc1ccccc1)=N\Nc1ccccc1,inactive
4,CCC[C@@H]1C[C@@]1(CCC)[C@@H](NC(=O)c1ccccc1)c1ccc(C(=O)OC)cc1,12 (active)
5,Cc1ccccc1C(=O)NCC(c1ccco1)N1CCc2ccccc21 (stereo not given),inactive
6,COc1ccc(CCNCC(O)Cn2ccc3ccccc32)cc1OC (stereo not given),inactive
7,COc1ccc(-c2oc3ncnc(NCCCO)c3c2-c2ccc(OC)cc2)cc1,inactive
8,CCCCOc1ccc(C(=O)NCC(=O)OCC(=O)N2CCN(S(=O)(=O)c3ccc(C)cc3C)CC2)cc1,inactive
9,CCC(=O)NC(Nc1nc2ccc(C)cc2s1)(C(=O)OC)C(F)(F)F (stereo not given),inactive
10,CCOC(=O)c1cn(CC)c2cc(F)c(F)cc2c1=O,inactive
11,CCC(=O)N1CCC(C(N)=O)(N2CCCCC2)CC1,inactive
12,COc1ccc2[nH]c3c(=O)n(Cc4ccco4)cnc3c2c1,inactive
13,Cc1nnc(SC(C(=O)Nc2cc(Cl)cc(Cl)c2)c2ccccc2)[nH]c1=O (stereo not given),8 (active)
14,CNS(=O)(=O)c1ccc(N2CCCC2=O)c([N+](=O)[O-])c1,inactive
15,CCOC(=O)c1c(NC(=O)CSc2cn(CC)c3ccccc23)sc2c1CCC2,inactive
16,Cc1cccc(C(=O)NNC(=O)CSc2nnc(C(C)C)n2C)c1,inactive
17,O=C(CN1C(=O)NC2(CCCCC2)C1=O)NCCc1c[nH]c2ccccc12,inactive
18,C[n+]1ccc(/C=C/c2c[nH]c3ccccc23)cc1,13 (active)
19,CCCCCCCC[n+]1cccc(C(=O)N2c3c(nc(N)[nH]c3=O)NC(C)C2C)c1 (stereo not given),inactive
20,CCC1=Nc2cc(C(=O)NCCN3CCCC3)ccc2Sc2ccc(C)cc21,inactive
21,CCOc1ccc(CN(Cc2ccco2)C(c2cccs2)c2nnnn2C(C)(C)C)cc1 (stereo not given),7 (active)
22,Cc1ccccc1N1CCN(S(=O)(=O)c2ccc3ccccc3c2)CC1,inactive
23,COCCN1Cc2cccc(C(=O)Nc3ccccc3OC)c2C1=O,inactive
24,CC(=O)Nc1ccc(N2CCOCC2)c(C(=O)Nc2cccc(C)c2)c1,inactive
25,CCS(=O)(=O)C1=NSC2=NC(=O)/C(=C\c3ccc(OS(=O)(=O)c4ccccc4)cc3)C(=N)N21,inactive
26,COc1cc(CN2CCNC(=O)C2CC(=O)NCCc2ncccc2C)cc(OC)c1 (stereo not given),inactive
27,c1ccc2c(c1)C(=NC1CCCCC1)NC2=NC1CCCCC1,6 (active)

row,SMILES,B-score
1,Fc1ccc2[nH]c3c(N4CCSCC4)ncnc3c2c1,8 (active)
2,O=C(O)c1ccc(OCC2CCCO2)cc1 (stereo not given),inactive
3,CN(c1cccc(NC(=O)Nc2ccc(Cl)cc2)c1)S(C)(=O)=O,10 (active)
4,COc1ccc(CNC(=O)c2c[nH]c3c(OC)cc(OC)cc3c2=O)cc1,inactive
5,CCCOc1ccc(C(=O)CCC(=O)OC(C)C(=O)Nc2ccc(NC(C)=O)cc2)cc1 (stereo not given),inactive
6,CC(=O)Oc1ccccc1C(=O)Nc1ncc([N+](=O)[O-])s1,7 (active)
7,C=CCn1c(-c2ccccc2OCC)n[nH]c1=S,6 (active)
8,COc1ccc(Nc2ncnc3sc(-c4ccccc4)cc23)c(OC)c1,7 (active)
9,CC(C)N(C(=O)Cn1cc(S(=O)(=O)CC(=O)N2CCOCC2)c2ccccc21)C(C)C,inactive
10,COc1ccccc1C(=O)NC(=S)NC12CC3CC(CC(C3)C1)C2,inactive
11,COc1ccc(NC(=O)COc2ccc(C(=O)c3ccc(F)cc3)cc2)cc1S(N)(=O)=O,inactive
12,O=C(NCC(F)(F)F)Nc1nnc(C(F)(F)F)s1,6 (active)
13,O=[N+]([O-])/C=C/c1ccc2c(ccn2Cc2ccccc2)c1,inactive
14,CCOC(=O)CN(C(=O)COc1nc(C)cc(C)c1C#N)c1ccc(Cl)cc1,inactive
15,CCN1CCN(CCNC(=O)c2ccc3c(c2)NC(=O)/C(=C\c2ccc(OC)c(OC)c2)S3)CC1,inactive
16,O=C1c2cccc3c([N+](=O)[O-])ccc(c23)C(=O)N1CC1CCCO1 (stereo not given),6 (active)
17,O=C(O)c1ccccc1NC(=O)c1ccccc1-c1ccccc1C(=O)O,inactive
18,O=C1c2ccccc2C(=O)N1c1cccc2ccccc12,inactive
19,C=CS(=O)c1sc(Cl)c(N2CCOCC2)c1[N+](=O)[O-] (stereo not given),7 (active)
20,O=C(c1c(F)cccc1Cl)N1CCN(c2ccccn2)CC1,inactive
21,C=CCOc1cccc(C2C(C(=O)c3ccc(C)o3)=C(O)C(=O)N2CCCn2ccnc2)c1 (stereo not given),inactive
22,COc1ccc(-c2cc(C(F)(F)F)nc(S(C)(=O)=O)n2)cc1OC,7 (active)
23,CCOc1cc2c(Cl)ncnc2c(OCC)c1OCC,inactive
24,COc1ccccc1NC(=O)C1CCN(C(=O)c2ccc(C(C)(C)C)cc2)CC1,inactive
